What all share (set-up): scale not given: direction of the effect not stated beside the values
Assay [1] has as its target Protein translocase subunit SecA (Escherichia coli (strain K12)) (UniProt P10408). Kind of assay: Assay to Identify E. coli SecA ATPase Inhibitors. The class given is functional. The settings on record: 30 µM.
Assay [2] deals with T1, Ubiquitin-activating enzyme e1, putative (Leishmania donovani (strain BPK282A1)) (UniProt E9BSI1).
T1 sequence (whole entry): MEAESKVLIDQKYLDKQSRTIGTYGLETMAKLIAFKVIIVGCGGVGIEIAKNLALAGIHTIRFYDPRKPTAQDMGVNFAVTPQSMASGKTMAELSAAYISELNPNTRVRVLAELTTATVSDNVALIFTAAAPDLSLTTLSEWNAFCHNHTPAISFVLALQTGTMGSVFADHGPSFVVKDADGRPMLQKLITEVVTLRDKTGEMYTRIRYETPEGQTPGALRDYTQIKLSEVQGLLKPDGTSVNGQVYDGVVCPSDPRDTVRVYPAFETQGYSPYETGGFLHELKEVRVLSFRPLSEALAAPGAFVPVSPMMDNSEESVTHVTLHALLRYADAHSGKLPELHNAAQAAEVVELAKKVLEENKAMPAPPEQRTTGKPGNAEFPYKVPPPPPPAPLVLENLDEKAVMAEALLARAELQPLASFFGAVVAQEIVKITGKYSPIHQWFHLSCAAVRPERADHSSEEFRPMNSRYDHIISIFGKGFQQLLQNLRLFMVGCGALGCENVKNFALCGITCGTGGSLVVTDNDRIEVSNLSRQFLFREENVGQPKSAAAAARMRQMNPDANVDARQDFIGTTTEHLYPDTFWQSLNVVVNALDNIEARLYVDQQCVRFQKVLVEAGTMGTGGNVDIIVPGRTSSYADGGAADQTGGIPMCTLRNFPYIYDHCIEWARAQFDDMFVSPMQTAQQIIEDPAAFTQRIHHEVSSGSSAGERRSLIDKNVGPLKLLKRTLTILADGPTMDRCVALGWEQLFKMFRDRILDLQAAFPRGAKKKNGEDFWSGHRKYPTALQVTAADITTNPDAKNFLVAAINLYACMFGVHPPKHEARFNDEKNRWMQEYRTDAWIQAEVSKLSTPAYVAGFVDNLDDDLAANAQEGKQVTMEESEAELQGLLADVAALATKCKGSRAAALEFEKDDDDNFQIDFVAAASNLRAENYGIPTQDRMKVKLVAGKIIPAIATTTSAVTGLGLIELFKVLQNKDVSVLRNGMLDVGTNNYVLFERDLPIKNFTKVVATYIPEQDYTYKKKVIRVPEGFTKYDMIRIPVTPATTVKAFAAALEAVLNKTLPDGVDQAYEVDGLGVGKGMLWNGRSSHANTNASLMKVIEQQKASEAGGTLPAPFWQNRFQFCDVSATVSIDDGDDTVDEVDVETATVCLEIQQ
Description: Leishmania donovani Ubiquitin Activating Enzyme (LdE1). The format is functional. The settings on record: 30 µM.

The target of assay [3] is Sialic acid-binding Ig-like lectin 9 (Homo sapiens) (UniProt Q9Y336). Description: Hs-Siglec9 ALPHAscreen SOP 20170721. The settings on record: 10 µM.
Sialic acid-binding Ig-like lectin 9 (Homo sapiens), sequence (Q9Y336 whole entry): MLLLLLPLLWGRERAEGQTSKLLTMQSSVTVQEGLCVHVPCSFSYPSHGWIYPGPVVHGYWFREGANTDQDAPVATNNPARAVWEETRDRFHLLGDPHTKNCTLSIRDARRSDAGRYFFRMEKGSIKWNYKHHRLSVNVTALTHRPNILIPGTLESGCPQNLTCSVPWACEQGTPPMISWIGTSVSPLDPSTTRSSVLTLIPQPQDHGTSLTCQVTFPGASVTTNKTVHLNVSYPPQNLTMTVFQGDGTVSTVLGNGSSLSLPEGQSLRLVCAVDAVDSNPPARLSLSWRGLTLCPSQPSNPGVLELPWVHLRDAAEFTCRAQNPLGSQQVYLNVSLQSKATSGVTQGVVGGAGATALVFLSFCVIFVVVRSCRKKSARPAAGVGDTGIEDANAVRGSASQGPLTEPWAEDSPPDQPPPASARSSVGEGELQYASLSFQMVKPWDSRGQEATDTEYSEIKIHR
A further assay has as its system Trypanosoma cruzi. Kind of assay: Trypanosoma cruzi phosphomannomutase and mannose-1-phosphate guanylyltransferase assay. The class given is functional. Conditions: 10 µM.
Assay [4] has as its target T2, Arginase-2, mitochondrial (Homo sapiens) (UniProt P78540).
T2 sequence (whole entry): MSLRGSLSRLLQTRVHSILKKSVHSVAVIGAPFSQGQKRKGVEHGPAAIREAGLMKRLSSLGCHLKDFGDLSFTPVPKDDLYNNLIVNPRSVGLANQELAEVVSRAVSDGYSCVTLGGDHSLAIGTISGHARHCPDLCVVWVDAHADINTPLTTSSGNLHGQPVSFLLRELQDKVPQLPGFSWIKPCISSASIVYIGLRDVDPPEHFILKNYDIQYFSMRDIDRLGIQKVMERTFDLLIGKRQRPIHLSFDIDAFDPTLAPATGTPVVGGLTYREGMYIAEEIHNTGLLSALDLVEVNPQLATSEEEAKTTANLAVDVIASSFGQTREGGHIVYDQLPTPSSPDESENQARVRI
Description: in vitro enzyme assay to detect the production of urea directly proportional to the activity of Arginase II. Also: in the data most compounds retested in dose-response had high values. The format is functional. The settings on record: 33.3 µM.

The target in assay [5] is T3, Proteasome subunit beta (Trypanosoma cruzi) (UniProt O96673).
T3 sequence (whole entry): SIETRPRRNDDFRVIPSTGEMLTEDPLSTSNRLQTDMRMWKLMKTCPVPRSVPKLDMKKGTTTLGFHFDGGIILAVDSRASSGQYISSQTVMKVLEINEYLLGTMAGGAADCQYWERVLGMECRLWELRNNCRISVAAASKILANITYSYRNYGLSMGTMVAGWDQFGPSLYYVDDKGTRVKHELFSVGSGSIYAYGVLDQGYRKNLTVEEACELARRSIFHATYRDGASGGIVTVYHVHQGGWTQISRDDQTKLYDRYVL
Kind of assay: Trypanosoma cruzi proteasome chymotrypsin-like activity (TcProtChymo) assay. Also: in the data most compounds retested in dose-response had high values. The format is functional. The settings on record: 9.37 µM.

The species named for the next assay is Homo sapiens. Description: To identify inhibition of the IFN signalling (Jak-Stat) pathway via expression of an eGFP reporter gene under the control of an IFN-stimulated response element (ISRE) containing MxA promoter. The format is functional. Conditions: 30 µM.
Assay [6] concerns the target T4, Tyrosyl-tRNA synthetase, putative (Trypanosoma cruzi (strain CL Brener)) (UniProt Q4DSP6).
T4 sequence (whole entry): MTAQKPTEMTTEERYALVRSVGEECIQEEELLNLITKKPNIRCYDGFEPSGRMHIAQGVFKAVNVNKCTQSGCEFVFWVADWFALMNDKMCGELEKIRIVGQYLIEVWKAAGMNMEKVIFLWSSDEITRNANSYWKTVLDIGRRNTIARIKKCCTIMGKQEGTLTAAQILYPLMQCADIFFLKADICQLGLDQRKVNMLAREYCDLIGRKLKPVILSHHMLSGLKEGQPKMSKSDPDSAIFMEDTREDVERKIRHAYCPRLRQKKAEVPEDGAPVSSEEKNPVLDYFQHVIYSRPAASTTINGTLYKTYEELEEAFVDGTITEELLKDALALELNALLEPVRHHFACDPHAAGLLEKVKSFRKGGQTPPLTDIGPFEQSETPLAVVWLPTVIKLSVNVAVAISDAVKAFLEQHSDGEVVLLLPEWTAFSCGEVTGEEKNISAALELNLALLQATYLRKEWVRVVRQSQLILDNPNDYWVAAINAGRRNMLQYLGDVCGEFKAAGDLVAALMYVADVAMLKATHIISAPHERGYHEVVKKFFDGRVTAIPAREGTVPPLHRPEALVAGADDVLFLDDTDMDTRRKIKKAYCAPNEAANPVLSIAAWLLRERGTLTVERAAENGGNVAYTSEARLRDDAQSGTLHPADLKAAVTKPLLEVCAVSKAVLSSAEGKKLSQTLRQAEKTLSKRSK
Description: Trypanosoma cruzi tyrosyl tRNA synthetase (TcYRS) _High Tyrosine SOP. Also: in the data most compounds retested in dose-response had high values. The class given is functional. The settings on record: 30 µM.

In assay [7] the target is T4, Tyrosyl-tRNA synthetase, putative (Trypanosoma cruzi (strain CL Brener)). Kind of assay: Trypanosoma cruzi tyrosyl tRNA synthetase (TcYRS) SOP. The class given is functional. Conditions: 30 µM.
For assay [8], the target named is Chromo domain-containing protein 1 (Saccharomyces cerevisiae (strain ATCC 204508 / S288c) (Baker's yeast)) (UniProt P32657). Description: ScCHD-1 Enzyme Inhibition Assay. Also: in the data most compounds retested in dose-response had high values. The format is functional. Conditions: 30 µM.
Chromo domain-containing protein 1 (Saccharomyces cerevisiae (strain ATCC 204508 / S288c) (Baker's yeast)), sequence (P32657 whole entry, the tested form may be a part): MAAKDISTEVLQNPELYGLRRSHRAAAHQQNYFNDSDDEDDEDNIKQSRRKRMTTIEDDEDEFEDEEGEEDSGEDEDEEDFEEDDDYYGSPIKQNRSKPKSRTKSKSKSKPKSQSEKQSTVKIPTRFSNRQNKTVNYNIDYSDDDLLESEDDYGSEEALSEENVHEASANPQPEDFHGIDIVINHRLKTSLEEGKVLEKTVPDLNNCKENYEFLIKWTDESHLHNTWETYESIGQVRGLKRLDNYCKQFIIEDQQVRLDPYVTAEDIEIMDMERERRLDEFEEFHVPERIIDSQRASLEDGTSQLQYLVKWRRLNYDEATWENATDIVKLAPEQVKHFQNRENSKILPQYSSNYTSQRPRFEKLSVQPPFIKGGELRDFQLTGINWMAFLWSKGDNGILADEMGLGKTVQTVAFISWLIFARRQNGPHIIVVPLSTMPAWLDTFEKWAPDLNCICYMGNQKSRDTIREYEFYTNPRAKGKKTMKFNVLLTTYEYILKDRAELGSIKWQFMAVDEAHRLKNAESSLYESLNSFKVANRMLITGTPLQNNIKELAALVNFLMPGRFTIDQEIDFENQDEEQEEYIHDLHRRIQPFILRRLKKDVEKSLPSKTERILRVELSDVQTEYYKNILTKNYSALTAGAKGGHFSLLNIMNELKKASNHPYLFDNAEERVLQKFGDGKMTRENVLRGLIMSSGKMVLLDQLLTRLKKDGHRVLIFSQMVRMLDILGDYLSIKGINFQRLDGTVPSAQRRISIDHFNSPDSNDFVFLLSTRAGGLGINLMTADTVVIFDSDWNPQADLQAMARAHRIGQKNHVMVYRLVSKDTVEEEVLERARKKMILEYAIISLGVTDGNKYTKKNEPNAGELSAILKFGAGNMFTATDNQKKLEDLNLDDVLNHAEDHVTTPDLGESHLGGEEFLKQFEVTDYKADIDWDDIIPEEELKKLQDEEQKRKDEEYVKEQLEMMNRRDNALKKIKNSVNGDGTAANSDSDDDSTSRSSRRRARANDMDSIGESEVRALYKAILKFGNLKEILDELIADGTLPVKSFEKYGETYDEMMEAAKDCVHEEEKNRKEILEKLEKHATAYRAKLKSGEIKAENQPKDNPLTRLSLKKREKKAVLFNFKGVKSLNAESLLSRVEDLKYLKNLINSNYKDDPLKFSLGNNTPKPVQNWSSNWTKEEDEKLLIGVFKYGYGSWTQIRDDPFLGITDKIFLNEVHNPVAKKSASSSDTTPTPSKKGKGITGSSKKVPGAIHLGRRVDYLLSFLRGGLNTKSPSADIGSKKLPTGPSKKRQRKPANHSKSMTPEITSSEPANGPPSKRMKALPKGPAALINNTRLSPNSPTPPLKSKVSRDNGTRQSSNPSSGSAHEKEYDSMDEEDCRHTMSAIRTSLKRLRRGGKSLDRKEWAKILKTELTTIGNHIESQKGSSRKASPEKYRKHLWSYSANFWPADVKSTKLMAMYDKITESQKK

For some assays here: Potency and affinity values are given separately.

Protein translocase subunit SecA (Escherichia coli (strain K12)), sequence (P10408 whole entry): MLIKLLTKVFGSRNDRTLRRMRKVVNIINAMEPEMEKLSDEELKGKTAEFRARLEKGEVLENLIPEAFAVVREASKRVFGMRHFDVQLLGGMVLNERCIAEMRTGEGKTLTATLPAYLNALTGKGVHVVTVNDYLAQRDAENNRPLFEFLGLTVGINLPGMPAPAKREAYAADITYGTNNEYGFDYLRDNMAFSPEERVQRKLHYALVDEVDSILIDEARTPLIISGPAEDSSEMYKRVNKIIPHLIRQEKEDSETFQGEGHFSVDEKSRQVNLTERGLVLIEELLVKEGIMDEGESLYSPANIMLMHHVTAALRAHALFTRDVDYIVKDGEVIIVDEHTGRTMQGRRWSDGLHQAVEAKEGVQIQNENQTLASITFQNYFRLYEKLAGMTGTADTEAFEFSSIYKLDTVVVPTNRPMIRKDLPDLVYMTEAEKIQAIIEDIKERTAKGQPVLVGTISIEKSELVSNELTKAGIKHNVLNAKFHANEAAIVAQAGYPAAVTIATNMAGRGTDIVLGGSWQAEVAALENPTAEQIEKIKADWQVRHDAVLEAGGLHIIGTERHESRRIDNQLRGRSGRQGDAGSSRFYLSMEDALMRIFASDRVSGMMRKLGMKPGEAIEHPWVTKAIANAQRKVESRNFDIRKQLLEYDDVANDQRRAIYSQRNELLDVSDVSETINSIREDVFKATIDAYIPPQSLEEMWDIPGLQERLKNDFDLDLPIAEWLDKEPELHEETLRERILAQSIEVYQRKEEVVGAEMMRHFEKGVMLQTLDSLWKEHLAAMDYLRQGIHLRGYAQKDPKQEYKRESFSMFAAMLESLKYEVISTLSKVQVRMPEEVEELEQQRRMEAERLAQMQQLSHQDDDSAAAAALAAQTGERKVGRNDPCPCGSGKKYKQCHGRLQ

Take `c1cnnc(N2CCCC2CNCc2nc(C3CC3)no2)c1` (stereo not given): the Percent Effect in assay [1] is -0.891%; in assay [2] it was -7.69%; in assay [3], 1.93%; in the assay with Trypanosoma cruzi it was 12.1%; in assay [4] it was 1.64%; in assay [5], 1.11%. Moreover, the Percent Effect in the assay filed under Homo sapiens is -18.5%; in assay [6], 6.22%; in assay [7] it was 6.02%; in assay [8], 8.01%.

Turning to `CN(Cc1ccccc1)C(=O)c1nc(S(C)(=O)=O)n2ccccc12`, the Percent Effect was -7.02% in [1]; -92.3% in assay [2]; -5.33% in assay [3]; 9.67% with Trypanosoma cruzi; -1.23% in assay [4]; 1.96% in assay [5]. Besides, the Percent Effect was 5.84% in the assay listed under Homo sapiens, 1.44% in assay [6], 13.2% in assay [7] and -7.37% in [8].

As for `CC(=O)N1CCC(c2cc(C(F)(F)F)n3ccnc3n2)CC1`, the Percent Effect was -2.29% in [1]; 9.33% in assay [2]; -6.3% in [3]; 0.789% with Trypanosoma cruzi; 0.443% in assay [4]; 16.1% in assay [5]. Further, the Percent Effect is 6.98% in the assay listed under Homo sapiens, 7.41% in assay [6], -25% in assay [7] and -32.2% in assay [8].

Consider `CN1CCCn2c(nc(CNC(=O)c3ccsc3)cc2=O)C1`, for which the Percent Effect in assay [1] is -0.659%; in assay [2], 1.3%; in assay [3], -2.49%; with Trypanosoma cruzi, -8.28%; in assay [4], 6.07%; in assay [5] it was 5.56%. The Percent Effect in the assay filed under Homo sapiens is -5.79%; in [6] it was 1.58%; in [7], 5.13%; in assay [8], -0.931%.

In the case of `CN1CCC(c2ncc3c(n2)CCN(C(=O)CC2C=CCC2)C3)CC1` (stereo not given), the Percent Effect is 1.34% in [1]; 14.7% in [2]; -4.21% in assay [3]; -1.58% in the assay on Trypanosoma cruzi; 3.1% in [4]; 9.03% in assay [5]. In addition, the Percent Effect in the assay listed under Homo sapiens is 7.04%; in assay [6], 12.7%; in assay [7], 22.5%; in [8], -23.1%.

With `Cc1cc(NC(=O)C(C)N2CCCN(c3nccs3)CC2)on1` (stereo not given), the Percent Effect is -5.38% in assay [1]; 7.69% in assay [2]; 6.57% in assay [3]; 1.03% with Trypanosoma cruzi; 5.74% in assay [4]; 7.08% in [5]. Besides, the Percent Effect in the assay filed under Homo sapiens was 12.4%; in [6] it was 0.478%; in [7] it was 8.43%; in [8] it was 6.1%.

For the compound `Cc1csc2ncc(-c3ccnc(N4CCCC[C@@H]4CO)n3)c(=O)n12`, the Percent Effect is -2.72% in assay [1]; -16% in [2]; -2.59% in [3]; -2.41% with Trypanosoma cruzi; 0% in assay [4]; 7.72% in [5]. Also, the Percent Effect in the assay filed under Homo sapiens is 19.8%; in assay [6], -3.68%; in assay [7] it was -12.8%; in [8] it was -17.9%.

As to `CC(C)N1CCCC2(CCN(C(=O)CCCn3cncn3)C2)C1=O` (stereo not given), the Percent Effect in assay [1] was -5.4%; in assay [2] it was 5.41%; in assay [3], 6.04%; in the assay on Trypanosoma cruzi, 7.27%; in assay [4] it was -1.75%; in assay [5] it was 15.1%. For the same compound, the Percent Effect in the assay listed under Homo sapiens was 19.6%; in assay [6] it was 7.98%; in assay [7], 12.2%; in assay [8] it was -6.32%.

(Values after ChEMBL document CHEMBL3988442, “University of Dundee, Small-Polar-MMV Screening Library” (2021).)
